Entries with a potency or affinity are not part of this list. Active and inactive are the calls of the source. How the calls were made is not given here.
Experiment: HIV-1 Env-mediated cell fusion inhibitors, dose response, CCR5-tropic Env (AID 2279)
Conditions: CCR5-tropic HIV-1 Env, reporter read-out; series mostly up to 50 µM

outcome, inactive:
O=C(O)COc1ccccc1/C=N/Nc1ccc(S(=O)(=O)Nc2ccc(Cl)cc2)cc1[N+](=O)[O-]
COC(=O)c1sc(-c2ccc(C(C)(C)C)cc2)cc1NC(=O)COCC(=O)O
COc1ccc(/C=N/NC(=O)c2[nH]c3ccc(Br)cc3c2-c2ccccc2)c(C(=O)O)c1OC
CCOc1cc(/C=N/N=C2/NC(=O)C(CC(=O)O)S2)ccc1OCc1ccc(Cl)cc1Cl (stereo not given)
Cc1cn2c(N)c(C=C3C=C(Cl)C(=O)C(Cl)=C3)c(=O)nc2s1
O=[N+]([O-])c1cc(Cl)cc(/C=N/NC(=S)Nc2ccc(S(=O)(=O)N3CCOCC3)cc2)c1O
O=C1/C(=C2\C(=O)N(Cc3ccc(F)cc3)c3ccccc32)SC(=S)N1CCS(=O)(=O)O
CCOC(=O)C1=C(C)N=c2s/c(=C/c3ccc(OCC(=O)O)cc3)c(=O)n2C1c1ccc(SC)cc1 (stereo not given)
CCOc1cc(/C=C2\C(=N)N3N=C(S(C)(=O)=O)SC3=NC2=O)ccc1OCCOc1cccc(OC)c1
O=C(CCN1C(=O)/C(=C/c2cccs2)SC1=S)Nc1ccc(C(=O)O)c(O)c1
O=C(O)CN1C(=O)/C(=C\c2cc(Br)ccc2OCc2ccc(F)cc2)SC1=S
CCCCCC#CCC#CCC#CCC#CCCCC(=O)O
Cc1cc(/C=C2\C(=N)N3N=C(S(C)(=O)=O)SC3=NC2=O)c(C)n1Cc1ccccc1
O=C(Nc1ccc(Br)cc1C(=O)O)c1ccc2c(c1)C(=O)N(Cc1ccccc1)C2=O
N#Cc1c(-c2cccs2)nc(SCc2ccc(Cl)cc2)[nH]c1=O
Cc1ccc(-c2cc(C(=O)Nc3ccc(S(=O)(=O)Nc4onc(C)c4C)cc3)c3ccccc3n2)cc1
O=C(O)CCN1C(=O)/C(=C\c2cccc(Oc3ccccc3)c2)SC1=S
CCCCCc1c2c(cc(O)c1C(=O)O)OC(=O)c1c(cc(OC)cc1C(=O)CCCC)O2
Cc1cc(C)c2nc(N3C(=O)C(O)=C(C(=O)c4ccco4)C3c3ccco3)sc2c1 (stereo not given)
O=C(O)c1cccc2c(-c3ccccc3)c(-c3ccccc3)[nH]c12
COc1cc(/C=C2/C(=O)NN(c3ccc(C)c(Cl)c3)C2=O)cc([N+](=O)[O-])c1O
O=C(NCc1ccccc1)c1ccc2c(=O)[nH]c3c(C(=O)NCC4CCCO4)sc(=S)n3c2c1 (stereo not given)
COc1ccc(/C=C2/SC(=S)N(CC(=O)O)C2=O)cc1OCc1ccc(Cl)cc1
COc1cccc(OCCOc2ccc(/C=C3\C(=N)N4N=C(S(C)(=O)=O)SC4=NC3=O)cc2OC)c1
CC(C)(C)CC(C)(C)c1ccc(OCC(=O)N/N=C/c2ccc(S(=O)(=O)O)o2)cc1
Cc1ccc(NC(=O)COc2cccc(/C=C3\SC(=S)N(CCC(=O)O)C3=O)c2)cc1Cl
CCOc1ccc(NC(=NCc2ccc3c(c2)OCO3)SC2CC(=O)N(c3ccc(C(=O)O)cc3)C2=O)cc1 (stereo not given)
CC(Oc1ccc(Cl)cc1Cl)C(=O)Nc1ccc(S(=O)(=O)Nc2cnc3ccccc3n2)cc1 (stereo not given)
CC(C)COc1ccc(-c2nn(-c3ccccc3)cc2/C=C2/SC(=S)N(CC(=O)O)C2=O)cc1
C=CCOc1ccc(C(c2c(C(=O)O)[nH]c3ccccc23)c2c(C(=O)O)[nH]c3ccccc23)cc1
C/C(=N\Nc1ccc(C(=O)O)cc1)c1ccc2c(c1)Nc1ccccc1S2
CCS(=O)(=O)C1=NN2C(=N)/C(=C\c3ccc(OS(=O)(=O)c4ccccc4)c(OC)c3)C(=O)N=C2S1
CCOc1cc(/C=C2\C(=O)N(c3cccc(C(=O)O)c3)N=C2C(F)(F)F)ccc1OCC(=O)Nc1ccccc1OC
O=C(O)C(c1ccccc1)N1C(=O)/C(=C\c2ccc(O)c(O)c2)SC1=S (stereo not given)
CCCCCNC(=O)c1ccc2c(=O)[nH]c3c(C(=O)NCC4CCCO4)sc(=S)n3c2c1 (stereo not given)
